From PubChem BioAssay AID1259240 (Keith Lab, Institute of Cancer Science, University of …, 2017) come the findings set out here.

Structures are written as SMILES. Unmarked numbers belong to inactive results. Active and inactive are the calls of the source. Cut-off read from the data, not from the text of the source: active = fold change mostly below about -2 (no sharp cut-off); inactive = mostly above about -1.8.

A short description of this assay: TERT promoter activity modulators, primary screen, cell-based, luciferase reporter, human (AID 1259240). The conditions noted are these: A2780 TERT promoter luciferase reporter, 16 h; at 20 µM, fold versus average of vehicle-only wells.
`CCOC(=O)N1CCN(c2c(N(CC)CCN(C)C)c(=O)c2=O)CC1`: the fold change is -1.33.
Same read-out and setting: in the case of `O=C1Nc2ccccc2/C1=C\c1cn(CC(=O)N2CCCC2)c2ccccc12` it was 1.66; in that of `COc1ccccc1/C=c1\sc2nc(-c3cc(OC)c(OC)c(OC)c3)nn2c1=O`, -1.32; in that of `Cc1ccc(C)c(Nc2nc3ccccc3n3nnnc23)c1`, 1.43.
Still for that read-out and setting: the same measure for `Cc1noc(C(=O)NC(C)C)c1Cl`: 1.11; for `c1ccc2nc3c(nc2c1)Nn1cnnc1S3`: -1.42.
Same read-out and setting: the same measure for `CCOC(=O)c1c(CN2CCOCC2)oc2ccc(OC)cc12`: -1.29; for `CC(C)C(NS(=O)(=O)c1ccc2c(c1)oc(=O)n2C)C(=O)N1CCN(c2ccccc2F)CC1` (stereo not given): 1.1; for `O=C(CSc1ncnc2ccccc12)N1CCc2ccccc21`: 1.26.
As to `O=C(Cc1ccc(NC2=NC3CS(=O)(=O)CC3S2)cc1)NCc1ccco1` (stereo not given), the fold change was -1.32.
Same read-out and setting: in the case of `NC(=O)c1c(NC(=O)c2csc3c2CCCC3)sc2c1CCCC2` it was -1.89.
For `CC1=C(C(N)=O)C(c2ccc(O)cc2)n2nc(CCCO)nc2N1` (stereo not given), the molecule was classed as inactive.
On the same count and under the same terms, the same measure for `C1=C(c2cccnc2)Nc2nc3ccccc3n2C1c1cccs1` (stereo not given): “inactive”.
As for `Cc1[nH]nc2c1C(c1cccs1)NC2=O` (stereo not given), the fold change was -1.17.
Turning to `O=C(NC1(C(F)(F)F)NC(=O)N(Cc2ccco2)C1=O)c1ccncc1` (stereo not given), the fold change is -2.35 (active).
The same measure, in the same setting: the same measure for `CCOC(=O)C1CCN(c2c(N3CCN(CC)CC3)c(=O)c2=O)CC1`: 1.21; for `CCOc1ccc2nc(NC(=O)CN(C)S(=O)(=O)c3cnc[nH]3)sc2c1`: 1.35; for `CCc1ccc2nc(NC3=NCN(CCN4CCOCC4)CN3)nc(C)c2c1`: -1.26.
As to `CCOC(=O)c1c(C)n(C)c2ccc(OCC(O)Cn3nc(C)cc3C)cc12` (stereo not given), the fold change was -2.1 (active).
Consider `Cc1cc2c(cc1C)NC(c1nc3ccccc3[nH]1)C1=C(CC(C)(C)CC1=O)N2` (stereo not given), for which the fold change was -1.29.
On the same count and under the same terms, in the case of `O=C1C2ON(c3ccccc3)C(c3ccncc3)C2C(=O)N1c1ccc(N2CCOCC2)cc1` (stereo not given) it was -1.7; in that of `Cc1ccc2c(c1)/C(=c1/sc3n(c1=O)CN(c1ccc(Cl)cc1)CN=3)C(=O)N2`, -1.65; in that of `Cc1ccc2nc(N3CCOCC3)c3nncn3c2c1`, 1.35.
Still for that read-out and setting: in the case of `CC1CCOC2(O1)C(=O)N(CN1CCN(c3cccc(Cl)c3)CC1)c1ccccc12` (stereo not given) it was -1.15; in that of `O=C(NC1CCCCCC1)C1CCC(CNc2c(NC3CCCCC3)c(=O)c2=O)CC1` (stereo not given), -1.28.
Consider `COc1cc(-c2nc3cnccn3c2NC2CCCCC2)ccc1O`, for which the outcome was inactive.
Consider `CN(Cc1ccco1)C(=O)c1ccc(CNc2c(N3CCCCC3)c(=O)c2=O)cc1`, for which the fold change was -1.11.
On the same count and under the same terms, the same measure for `Cn1c2ccccc2c2cnn(CC(=O)N3CCN(c4ccccn4)CC3)c(=O)c21`: -1.1.
For the molecule `O=C(CSc1nc(-c2ccco2)cc(C(F)(F)F)n1)N1CCOCC1`, the fold change was -2.11 (active).
Turning to `COc1cccc(/C=c2\sc3nc(=O)c(Cc4ccc(Cl)cc4)nn3c2=O)c1OC`, the fold change was -1.08.
Still for that read-out and setting: the same measure for `CCN(CCO)CCNc1cc(N2CCCC(C)C2)c2noc3c2c1C(=O)c1ccccc1-3` (stereo not given): -6.87 (active); for `CCOP(=O)(OCC)C(Nc1ccccc1)c1ccco1` (stereo not given): 1.02.
Same read-out and setting: the same measure for `CC1CCN(c2nnc(NC(=O)Nc3ccc(F)cc3)s2)CC1`: -1.1.
For the molecule `CC1=NN(c2nc3ccccc3nc2-n2nc(C)cc2C)C(=O)C1`, the fold change is -1.08.
As for `O=C(Nc1ccc(S(=O)(=O)N2CCCC2)cc1)C1c2ccccc2Oc2ccccc21`, the fold change is -1.83.
Same read-out and setting: in the case of `c1cncc(Cc2nnc(N3CCC4(CC3)OCCO4)c3ccccc23)c1` it was -1.13.
Regarding `CCOC(=O)CSc1nnc(-c2c[nH]c3ccccc23)n1CCOC`, the molecule was called inactive.
`COC(=O)CSCc1nc2ccccc2[nH]c1=O`: the fold change was -1.41.
Still for that read-out and setting: the same measure for `COc1cc(OC)c(-c2nc(-c3ccc(C)cc3)no2)cc1OC`: 1.55; for `COc1ccccc1Nc1nc(N)nc(CN2CCN(C)CC2)n1`: -3.68 (active).
